Reference: the supplement of paper PMC10849652
The full data set covers some 7,900 targets. This sample favours those with a hit. About 0.6% of all pairs of compound and target were hits. Unmarked numbers belong to inactive results.

Experiments:
Assay in all cases: log2 fold change, soluble protein after heating vs DMSO (PISA); higher = thermal stabilisation; K562 cells, 10 uM, 30 min; active = over 0.2 and 3.5 SD of the protein, either way, in both replicates (recomputed)
[1] = compound: Cc1ccc(NC(=O)c2ccc(CN3CC[C@H](N(C)C)C3)c(C(F)(F)F)c2)cc1Nc1nccc(-c2cncnc2)n1 [bafetinib]
In short: (§1)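 Values are thermal stability changes relative to control samples and are taken from duplicates. They are stated as log2 fold changes. Before quantification by TMTpro 16plex LC-MS/MS with equalised channel sums, K562 cells at 2×10^6 cells/mL were treated with 10 μM compound for 30 min, heated in aliquots for 3 min across 48°C-58°C, pooled, extracted in PBS with 0.5% NP-40 at 4°C, and centrifuged at 21,000xg for 90 min to give the soluble supernatant.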

[2] = compound: Cc1cccc(CC(=O)N2CCc3c2ccc(-c2cn(C)c4ncnc(N)c24)c3F)n1
In short: as §1

[3] = compound: Cc1cn(-c2cc(NC(=O)c3ccc(C)c(Nc4nccc(-c5cccnc5)n4)c3)cc(C(F)(F)F)c2)cn1 [nilotinib]
In short: as §1

[4] = compound: Cc1nc(Nc2n[nH]c3c2CN(C(=O)N[C@H](CN(C)C)c2ccccc2)C3(C)C)c2sccc2n1
In short: as §1

[5] = compound: Cc1nc(Nc2ncc(C(=O)Nc3c(C)cccc3Cl)s2)cc(N2CCN(CCO)CC2)n1 [dasatinib]
In short: as §1

[6] = compound: Cc1ncc(-c2ccnc(Nc3ccc(S(C)(=O)=O)cc3)n2)n1C(C)C
In short: as §1

[7] = compound: Cn1cc(-c2ccc3c(c2)CCN3C(=O)Cc2cccc(C(F)(F)F)c2)c2c(N)ncnc21
In short: as §1

[8] = compound: Cn1cc(-c2ccc3nnc(C(F)(F)c4ccc5ncccc5c4)n3n2)cn1
In short: as §1

[9] = compound: Cn1cncc1[C@@](N)(c1ccc(Cl)cc1)c1ccc2c(c1)c(-c1cccc(Cl)c1)cc(=O)n2C [tipifarnib]
In short: as §1

[10] = compound: FC(F)(F)c1ccc(/C=C/c2nc(COc3ccc(CCCCn4ccnn4)cc3)co2)cc1 [mubritinib]
In short: as §1

[11] = compound: NC(=O)Nc1cc(-c2cccc(F)c2)sc1C(=O)N[C@H]1CCCNC1
In short: as §1

[12] = compound: NC(=O)c1cnc(N[C@@H]2CCCC[C@@H]2N)nc1Nc1cccc(-n2nccn2)c1
In short: as §1

[13] = compound: NC1(c2ccc(-c3nc4ccn5c(=O)[nH]nc5c4cc3-c3ccccc3)cc2)CCC1
In short: as §1

[14] = compound: NCC(=O)Nc1ccc(-n2nc(C(F)(F)F)cc2-c2ccc3c(ccc4ccccc43)c2)cc1
In short: as §1

[15] = compound: Nc1ccccc1NC(=O)c1ccc(CNC(=O)OCc2cccnc2)cc1 [entinostat]
In short: as §1

[16] = compound: O=C(CCCCCCC(=O)Nc1ccccc1)NO [vorinostat]
In short: as §1

[17] = compound: O=C(CCCCCCNC(=O)c1cnc(N(c2ccccc2)c2ccccc2Cl)nc1)NO [citarinostat]
In short: as §1

[18] = compound: O=C(O)c1ccc2c(c1)nc(Nc1cccc(Cl)c1)c1ccncc12 [silmitasertib]
In short: as §1

[19] = compound: O=C1NC(=O)C(c2cnc3ccccn23)=C1c1cn2c3c(cc(F)cc13)CN(C(=O)N1CCCCC1)CC2
In short: as §1

[20] = compound: c1cc(OCCN2CCCCC2)cc(-c2n[nH]c3ccc(-c4nnc[nH]4)cc23)c1
In short: as §1

UniProt Q9Y3C0, sequence (Q9Y3C0 whole entry, looked up): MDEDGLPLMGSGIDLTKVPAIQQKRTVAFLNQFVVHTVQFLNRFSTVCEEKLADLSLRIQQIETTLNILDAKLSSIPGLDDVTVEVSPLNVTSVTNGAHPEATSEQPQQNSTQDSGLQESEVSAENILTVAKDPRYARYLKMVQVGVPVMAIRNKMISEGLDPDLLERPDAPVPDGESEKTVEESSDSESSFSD
UniProt Q96JC1, sequence (Q96JC1 whole entry, looked up): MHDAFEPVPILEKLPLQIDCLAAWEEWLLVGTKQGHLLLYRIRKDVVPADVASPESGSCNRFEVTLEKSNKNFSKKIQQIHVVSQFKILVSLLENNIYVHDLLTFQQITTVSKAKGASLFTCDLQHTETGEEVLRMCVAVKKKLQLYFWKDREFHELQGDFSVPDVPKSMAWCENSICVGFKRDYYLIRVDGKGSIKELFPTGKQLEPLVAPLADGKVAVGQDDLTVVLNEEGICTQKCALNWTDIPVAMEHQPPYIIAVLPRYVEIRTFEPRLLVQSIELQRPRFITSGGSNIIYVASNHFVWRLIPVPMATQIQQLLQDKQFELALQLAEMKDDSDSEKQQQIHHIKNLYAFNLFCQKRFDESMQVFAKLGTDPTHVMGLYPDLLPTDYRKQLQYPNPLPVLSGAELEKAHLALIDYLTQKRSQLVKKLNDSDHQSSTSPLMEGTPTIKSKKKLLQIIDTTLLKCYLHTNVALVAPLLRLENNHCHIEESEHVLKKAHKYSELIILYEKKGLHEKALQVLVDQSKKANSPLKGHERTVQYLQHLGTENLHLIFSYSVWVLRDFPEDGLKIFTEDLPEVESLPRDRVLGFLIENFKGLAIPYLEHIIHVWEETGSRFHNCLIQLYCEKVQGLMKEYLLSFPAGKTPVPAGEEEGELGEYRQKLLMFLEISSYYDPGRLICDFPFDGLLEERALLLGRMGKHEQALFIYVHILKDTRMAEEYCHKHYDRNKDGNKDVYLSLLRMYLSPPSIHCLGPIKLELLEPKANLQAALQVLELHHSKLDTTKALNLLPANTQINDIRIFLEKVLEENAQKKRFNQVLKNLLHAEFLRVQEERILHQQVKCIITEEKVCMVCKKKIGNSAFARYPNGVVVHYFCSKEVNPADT
UniProt Q96QU8, sequence (Q96QU8 whole entry, looked up): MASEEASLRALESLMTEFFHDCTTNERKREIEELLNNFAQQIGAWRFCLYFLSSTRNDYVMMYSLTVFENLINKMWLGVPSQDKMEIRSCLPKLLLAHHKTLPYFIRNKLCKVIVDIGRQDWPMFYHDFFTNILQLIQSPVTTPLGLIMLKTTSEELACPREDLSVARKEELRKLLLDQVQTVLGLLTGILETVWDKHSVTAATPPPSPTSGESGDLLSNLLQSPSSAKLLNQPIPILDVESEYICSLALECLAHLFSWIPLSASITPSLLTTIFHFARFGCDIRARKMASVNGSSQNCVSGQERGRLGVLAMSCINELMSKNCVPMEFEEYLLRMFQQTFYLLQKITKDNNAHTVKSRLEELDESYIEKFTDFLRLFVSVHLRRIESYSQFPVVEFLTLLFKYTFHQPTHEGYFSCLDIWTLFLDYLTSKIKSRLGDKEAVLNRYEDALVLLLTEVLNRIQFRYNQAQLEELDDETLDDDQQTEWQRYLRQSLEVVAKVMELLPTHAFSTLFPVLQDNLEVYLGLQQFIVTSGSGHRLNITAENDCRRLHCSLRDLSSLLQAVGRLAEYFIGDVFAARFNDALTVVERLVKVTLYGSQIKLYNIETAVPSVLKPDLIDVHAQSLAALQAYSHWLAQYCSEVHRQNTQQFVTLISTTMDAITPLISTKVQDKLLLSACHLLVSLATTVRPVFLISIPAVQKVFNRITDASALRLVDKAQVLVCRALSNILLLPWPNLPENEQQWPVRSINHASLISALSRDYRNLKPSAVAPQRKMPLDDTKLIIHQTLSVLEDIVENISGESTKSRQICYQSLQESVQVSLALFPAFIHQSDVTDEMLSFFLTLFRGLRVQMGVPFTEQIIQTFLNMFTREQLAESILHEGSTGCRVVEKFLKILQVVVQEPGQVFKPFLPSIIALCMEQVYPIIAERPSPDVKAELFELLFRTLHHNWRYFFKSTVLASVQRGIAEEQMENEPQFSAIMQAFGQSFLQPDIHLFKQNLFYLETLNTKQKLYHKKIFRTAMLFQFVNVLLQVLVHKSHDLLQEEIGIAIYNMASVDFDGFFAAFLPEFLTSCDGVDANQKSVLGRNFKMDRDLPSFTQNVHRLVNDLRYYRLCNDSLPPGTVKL
UniProt Q9NQW7, sequence (Q9NQW7 whole entry, looked up): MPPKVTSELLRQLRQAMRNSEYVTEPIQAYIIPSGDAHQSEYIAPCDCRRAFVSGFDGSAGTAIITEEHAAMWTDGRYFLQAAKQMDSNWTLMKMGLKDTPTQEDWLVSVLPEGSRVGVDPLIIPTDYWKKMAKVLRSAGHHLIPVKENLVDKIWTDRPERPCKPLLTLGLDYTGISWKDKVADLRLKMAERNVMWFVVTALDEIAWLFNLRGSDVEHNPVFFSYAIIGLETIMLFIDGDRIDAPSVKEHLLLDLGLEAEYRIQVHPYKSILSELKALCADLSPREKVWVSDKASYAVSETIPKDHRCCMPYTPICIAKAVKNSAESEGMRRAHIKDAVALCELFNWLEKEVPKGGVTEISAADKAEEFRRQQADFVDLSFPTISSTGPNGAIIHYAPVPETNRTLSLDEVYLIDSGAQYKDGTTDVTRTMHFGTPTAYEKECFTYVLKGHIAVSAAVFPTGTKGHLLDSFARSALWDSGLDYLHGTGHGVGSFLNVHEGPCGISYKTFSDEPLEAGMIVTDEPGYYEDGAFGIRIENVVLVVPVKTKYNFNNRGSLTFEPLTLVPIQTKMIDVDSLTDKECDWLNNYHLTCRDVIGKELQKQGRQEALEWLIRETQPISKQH
UniProt O15213, sequence (O15213 whole entry, looked up): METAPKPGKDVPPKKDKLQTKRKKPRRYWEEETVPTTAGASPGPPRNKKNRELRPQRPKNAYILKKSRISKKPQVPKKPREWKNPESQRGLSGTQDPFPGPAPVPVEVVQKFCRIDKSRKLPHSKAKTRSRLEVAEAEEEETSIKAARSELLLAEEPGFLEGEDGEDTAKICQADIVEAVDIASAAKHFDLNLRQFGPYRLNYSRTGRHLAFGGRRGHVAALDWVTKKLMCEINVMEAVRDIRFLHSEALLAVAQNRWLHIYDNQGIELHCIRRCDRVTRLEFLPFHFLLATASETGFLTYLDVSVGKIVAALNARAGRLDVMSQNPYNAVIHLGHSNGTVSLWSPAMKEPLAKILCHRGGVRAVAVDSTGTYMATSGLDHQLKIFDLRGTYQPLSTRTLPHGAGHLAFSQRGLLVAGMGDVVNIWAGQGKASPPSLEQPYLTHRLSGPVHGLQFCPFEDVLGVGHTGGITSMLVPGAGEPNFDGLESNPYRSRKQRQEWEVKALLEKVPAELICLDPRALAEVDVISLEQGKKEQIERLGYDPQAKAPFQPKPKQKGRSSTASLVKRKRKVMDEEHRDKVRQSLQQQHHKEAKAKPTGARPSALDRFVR
UniProt Q7L0Y3, sequence (Q7L0Y3 whole entry, looked up): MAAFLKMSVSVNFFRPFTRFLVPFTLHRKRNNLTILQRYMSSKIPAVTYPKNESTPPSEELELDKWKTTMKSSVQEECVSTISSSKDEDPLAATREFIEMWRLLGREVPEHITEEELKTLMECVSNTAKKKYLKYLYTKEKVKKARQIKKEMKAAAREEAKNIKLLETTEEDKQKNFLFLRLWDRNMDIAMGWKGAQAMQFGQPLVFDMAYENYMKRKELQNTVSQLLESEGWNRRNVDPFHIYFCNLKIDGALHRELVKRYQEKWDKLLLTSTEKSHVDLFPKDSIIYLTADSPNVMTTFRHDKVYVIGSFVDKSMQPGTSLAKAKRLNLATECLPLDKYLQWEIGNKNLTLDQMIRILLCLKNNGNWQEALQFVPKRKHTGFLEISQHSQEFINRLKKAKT
UniProt P26368, sequence (P26368 whole entry, looked up): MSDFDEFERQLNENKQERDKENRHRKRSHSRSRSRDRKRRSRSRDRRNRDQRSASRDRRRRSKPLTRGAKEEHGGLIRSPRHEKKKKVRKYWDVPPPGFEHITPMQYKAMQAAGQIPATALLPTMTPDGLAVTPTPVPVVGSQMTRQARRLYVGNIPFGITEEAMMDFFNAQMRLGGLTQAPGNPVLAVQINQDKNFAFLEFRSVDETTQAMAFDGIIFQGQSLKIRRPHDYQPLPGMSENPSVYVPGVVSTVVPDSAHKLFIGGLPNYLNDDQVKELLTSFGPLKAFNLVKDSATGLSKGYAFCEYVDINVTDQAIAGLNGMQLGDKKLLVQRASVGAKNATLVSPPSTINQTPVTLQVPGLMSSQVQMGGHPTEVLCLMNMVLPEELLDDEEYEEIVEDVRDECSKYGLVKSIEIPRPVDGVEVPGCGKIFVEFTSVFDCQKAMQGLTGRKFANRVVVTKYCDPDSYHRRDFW
UniProt Q8N1B4, sequence (Q8N1B4 whole entry, looked up): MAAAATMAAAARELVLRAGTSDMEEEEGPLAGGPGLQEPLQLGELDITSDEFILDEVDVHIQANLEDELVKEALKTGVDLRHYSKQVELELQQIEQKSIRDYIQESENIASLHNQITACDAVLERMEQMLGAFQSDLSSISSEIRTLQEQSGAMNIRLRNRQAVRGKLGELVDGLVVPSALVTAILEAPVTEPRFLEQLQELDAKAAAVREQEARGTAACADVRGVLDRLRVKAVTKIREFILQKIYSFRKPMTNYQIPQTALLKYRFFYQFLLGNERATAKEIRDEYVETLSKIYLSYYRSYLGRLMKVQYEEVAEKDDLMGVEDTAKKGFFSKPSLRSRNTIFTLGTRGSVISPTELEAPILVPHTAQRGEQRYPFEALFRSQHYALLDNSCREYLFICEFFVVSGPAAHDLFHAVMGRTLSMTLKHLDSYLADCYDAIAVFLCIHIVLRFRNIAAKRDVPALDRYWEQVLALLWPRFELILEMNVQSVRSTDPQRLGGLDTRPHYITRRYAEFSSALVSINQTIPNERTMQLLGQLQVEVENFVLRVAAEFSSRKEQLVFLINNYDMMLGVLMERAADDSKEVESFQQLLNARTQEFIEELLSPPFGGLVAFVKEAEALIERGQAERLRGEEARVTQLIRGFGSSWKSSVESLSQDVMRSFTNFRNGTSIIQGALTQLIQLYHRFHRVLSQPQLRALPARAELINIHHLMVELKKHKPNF

Row | Target | log2 fold change [1] | log2 fold change [2] | log2 fold change [3] | log2 fold change [4] | log2 fold change [5] | log2 fold change [6] | log2 fold change [7] | log2 fold change [8] | log2 fold change [9] | log2 fold change [10] | log2 fold change [11] | log2 fold change [12] | log2 fold change [13] | log2 fold change [14] | log2 fold change [15] | log2 fold change [16] | log2 fold change [17] | log2 fold change [18] | log2 fold change [19] | log2 fold change [20]
1 | XPO6 (UniProt Q96QU8) | 0.057 | -0.05 | -0.143 | -0.148 | -0.109 | 0.027 | -0.001 | -0.117 | -0.111 | 0.092 | 0.068 | -0.103 | -0.154 | -0.118 | 0.025 | 0.048 | 0.085 | 0.01 | 0.099 | -0.038
2 | TRMT10C (UniProt Q7L0Y3) | -0.044 | 0.107 | -0.043 | -0.066 | -0.181 | 0.012 | 0.046 | 0.038 | -0.037 | 0.153 | -0.055 | -0.027 | -0.137 | -0.018 | 0.022 | 0 | -0.018 | -0.026 | -0.075 | 0.035
3 | WDR46 (UniProt O15213) | 0.251 | -0.026 | -0.055 | 0.117 | 0.364 | 0.096 | -0.376 | -0.187 | 0.084 | -0.093 | 0.098 | 0.083 | 0.253 | 0.177 | -0.027 | -0.042 | -0.139 | 0.173 | 0.257 | -0.143
4 | VPS52 (UniProt Q8N1B4) | -0.005 | -0.031 | -0.085 | -0.086 | -0.071 | 0.091 | 0.001 | -0.016 | -0.089 | 0 | 0.065 | -0.005 | -0.132 | -0.039 | 0.037 | 0.086 | 0.015 | 0.08 | 0.02 | 0.016
5 | VRK1 (UniProt Q99986) | 0.035 | 0.078 | -0.074 | 0.542 (active) | -0.224 | 0.164 | 0.057 | 0.028 | -0.041 | 0.008 | -0.056 | 0.025 | -0.11 | -0.144 | 0.059 | 0.046 | 0.023 | -0.028 | -0.138 | 0.063
6 | XPNPEP1 isoform 3 (UniProt Q9NQW7) | -0.047 | -0.013 | -0.036 | 0.014 | -0.086 | -0.028 | 0.084 | 0.039 | -0.033 | 0.042 | -0.04 | -0.052 | -0.126 | -0.07 | 0.015 | 0.399 (active) | 0.062 | -0.037 | -0.02 | 0.025
7 | VPS13B (UniProt Q7Z7G8) | -0.075 | -0.012 | -0.005 | 0.049 | 0.047 | -0.004 | 0.005 | 0.029 | 0.037 | 0.01 | -0.064 | -0.033 | -0.069 | -0.039 | -0.033 | 0.041 | 0.018 | 0.038 | -0.043 | -0.03
8 | TXNIP (UniProt Q9H3M7) | 0.03 | -0.072 | 0.018 | 0.185 | 0.005 | -0.264 | 0.105 | -0.105 | 0.199 | -0.264 | 0.091 | -0.024 | 0.19 | 0.007 | -0.009 | 0.018 | 0.071 | 0.115 | -0.079 | 0.005
9 | U2AF2 (UniProt P26368) | -0.019 | -0.241 (active) | -0.003 | -1.66 (active) | 0.018 | 0.049 | -0.011 | -0.044 | 0.045 | -0.051 | -0.125 | -0.021 | 0.033 | -0.051 | -0.031 | -0.129 | -0.014 | -0.049 | 0.113 | -0.09
10 | VPS53 isoform 4 (UniProt Q5VIR6) | -0.04 | 0.036 | -0.1 | -0.148 | -0.087 | 0.037 | -0.035 | -0.027 | -0.061 | 0.003 | -0.036 | -0.062 | -0.105 | -0.021 | 0.052 | 0.018 | 0.025 | 0.063 | -0.066 | -0.02
11 | UHRF1BP1 (UniProt Q6BDS2) | 0.042 | 0.015 | 0.138 | 0.003 | 0.044 | -0.023 | 0.045 | 0.021 | -0.005 | 0.028 | -0.019 | 0.074 | 0.019 | 0.029 | -0.058 | 0.004 | -0.012 | -0.043 | -0.032 | 0.007
12 | VAMP7 (UniProt P51809) | -0.066 | 0.025 | -0.034 | -0.04 | 0.002 | 0.023 | 0.017 | 0.086 | -0.04 | 0.003 | -0.029 | 0.001 | -0.176 | -0.069 | 0.009 | 0.025 | 0.086 | 0.027 | -0.058 | 0.026
13 | VWA8 (UniProt A3KMH1) | -0.113 | -0.001 | -0.099 | -0.018 | -0.158 | -0.016 | -0.057 | 0.067 | 0.036 | -0.255 (active) | -0.017 | -0.024 | -0.135 | -0.016 | 0.008 | 0.096 | 0.048 | -0.046 | -0.071 | -0.039
14 | VPS39 (UniProt Q96JC1) | -0.032 | 0.069 | -0.019 | -0.068 | -0.15 | -0.017 | 0.033 | 0.003 | -0.058 | 0.027 | 0.026 | -0.119 | -0.195 | -0.039 | 0.05 | 0.101 | 0.01 | -0.004 | 0.055 | -0.042
15 | UBAP1 isoform 4 (UniProt Q9NZ09) | -0.026 | -0.022 | -0.082 | -0.15 | -0.086 | 0.009 | 0.015 | -0.015 | -0.131 | 0.084 | -0.035 | -0.005 | -0.052 | 0.002 | -0.027 | -0.019 | 0.193 | 0.064 | -0.032 | -0.049
16 | WASHC3 (UniProt Q9Y3C0) | -0.06 | -0.032 | -0.042 | 0.001 | 0.047 | 0.028 | 0.035 | 0.048 | 0.029 | 0.003 | -0.037 | 0.1 | -0.271 (active) | -0.029 | -0.011 | -0.053 | 0.016 | 0.075 | -0.054 | -0.005
